# Measured values taken from PubChem BioAssay (NCATS).
# Records with an inconclusive call do not appear. Unmarked numbers belong to inactive results. Active and inactive are the calls of the source. Calls come from the whole dose curve; as a rule, active = well fitted inhibition curve with a large enough effect; inconclusive = small, poorly fitted or top-dose-only effect; inactive = no such curve, though single readings can be large or run the other way.
# Assay: Primary qHTS for small molecule stabilizers of the endoplasmic reticulum resident proteome: Secreted ER Calcium Modulated Protein (SERCaMP) assay (AID 1508630)
# Conditions: SH-SY5Y GLuc-SERCaMP (Gaussia luciferase released on ER calcium loss) secretion, thapsigargin, luminescence; series mostly up to 38.4 µM; activity change, negative = inhibition: at the top concentration
# Outline: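 GLuc-SERCaMP-expressing SH-SY5Y cells, pretreated 16 h with compound, are challenged with thapsigargin to empty ER calcium stores; after 4 h, coelenterazine is added directly to the medium and luminescence is imaged.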
# % is set by controls: 0 for no effect and ±100 for the full control effect.
SMILES,Potency,"activity change, negative = inhibition"
O=C(N[C@H](CO)[C@H](O)c1ccc([N+](=O)[O-])cc1)C(Cl)Cl,inactive,–
CC(C)(C)NC(=O)[C@H]1CC[C@H]2[C@@H]3CC[C@H]4NC(=O)C=C[C@]4(C)[C@H]3CC[C@]12C,inactive,–
CCn1cc(C(=O)O)c(=O)c2cc(F)c(N3CCNCC3)cc21,–,2.27%
CNS(=O)(=O)Cc1ccc2[nH]cc(CCN(C)C)c2c1,inactive,–
CCCOc1ccc(C(=O)OCCN(CC)CC)cc1N,inactive,–
CCCCc1oc2ccc(NS(C)(=O)=O)cc2c1C(=O)c1ccc(OCCCN(CCCC)CCCC)cc1,–,156%
CNC(=O)c1cc(Oc2ccc(NC(=O)Nc3ccc(Cl)c(C(F)(F)F)c3)cc2)ccn1,–,191%
CCN[C@H]1C[C@H](C)S(=O)(=O)c2sc(S(N)(=O)=O)cc21,–,2.1%
CC(N)C12CC3CC(CC(C3)C1)C2 (configuration not stated),–,-16.8%
COCCCOc1cc(C[C@@H](C[C@H](N)[C@@H](O)C[C@H](C(=O)NCC(C)(C)C(N)=O)C(C)C)C(C)C)ccc1OC,inactive,–
CCN(C)C(=O)Oc1cccc([C@H](C)N(C)C)c1,–,0.303%
NC(=O)N1c2ccccc2CC(=O)c2ccccc21,–,0%
N[C@@H](C(=O)N[C@@H]1C(=O)N2C(C(=O)O)=C(Cl)CS[C@H]12)c1ccccc1,inactive,–
O=C(O)c1ccc(-n2nc(-c3ccccc3O)nc2-c2ccccc2O)cc1,–,0%
CC(C)C1CCC(C(=O)N[C@H](Cc2ccccc2)C(=O)O)CC1 (some centres not stated),–,-31.6%
CC(=O)Oc1ccccc1C(=O)Nc1ncc([N+](=O)[O-])s1,–,50.7% [at 76.3 µM]
CN(CCOc1ccc(CC2SC(=O)NC2=O)cc1)c1ccccn1 (configuration not stated),inactive,–
